Measurements reported in PubChem BioAssay AID1345085 (National Center for Advancing Translational Sciences (NCATS), 2018).
Results filed as inconclusive are left out. Unmarked numbers belong to inactive results. Activity calls are given as the source filed them. Calls come from the whole dose curve; as a rule, active = well fitted cell-killing curve with a large enough effect; inconclusive = small, poorly fitted or top-dose-only effect, or effect the other way; inactive = no such curve, though single readings can be large or run the other way.
% is set by controls: 0 for no effect and ±100 for the full control effect; potency is the fitted concentration of half-maximal effect.
Note: nearly all actives have a fitted effect of over 55% in size.

The compounds below were run on JEG-3 (assay: Confirmatory qHTS for gynecologic anti-cancer compounds from libraries of approved drugs and bioactive compounds). Settings: gynecologic cancer cell panel viability, ATPlite luminescence, 48 h; series mostly up to 57.6 µM; activity change, negative = viability loss: at the top concentration.
In short: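 Viability is measured as ATP-dependent luciferase light using ATPlite, read 15 min after reagent addition at room temperature. Compounds, in DMSO, span 57.5 uM down to 0.977 nM over 11 threefold steps for 48 h.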
With CCN1CCN(Cc2ccc(Nc3ncc(F)c(-c4cc(F)c5nc(C)n(C(C)C)c5c4)n3)nc2)CC1 the Potency was 9.68 µM (active).
With CC(=O)NCC(=O)N1C2CCC1c1cc(Nc3ncc(C(F)(F)F)c(NC4CCC4)n3)ccc12 (stereo not drawn) the Potency was 19.3 µM (active).
In the case of Cc1cc(C(=O)N2CCN(c3cccc(Cl)c3)CC2)n(-c2ccccc2)n1, the Potency is reported as 3.43 µM (active).
For CC(C)c1nn(-c2c(Cl)cccc2Cl)c2nc(Cc3ccc(OCCO)cc3)[nH]c(=O)c12, the Potency was 0.0685 µM (active).
For CCCCN(CCCC)C(=O)CN1C[C@H](c2ccc3c(c2)OCO3)[C@@H](C(=O)O)[C@@H]1c1ccc(OC)cc1, the “activity change, negative = viability loss” value was 3.29%.
For O=C(/C=C/c1cccc(S(=O)(=O)Nc2ccccc2)c1)NO, the Potency was 1.19 µM (active).
With O=C1c2c(O)ccc(O)c2C(=O)c2c(NCCNCCO)ccc(NCCNCCO)c21 the Potency was 2.43 µM (active).
CCN(CC)CCOc1ccc(/C(=C(\Cl)c2ccccc2)c2ccccc2)cc1 was tested, and the Potency was 89.1 µM (active).
With NC(=O)c1cnc(-c2ccc(C3(N)CCC3)cc2)c(-c2ccccc2)c1 the Potency was 30.6 µM (active).
With COc1cccc2c1C(=O)c1c(O)c3c(c(O)c1C2=O)C[C@@](O)(C(=O)CO)C[C@@H]3O[C@H]1C[C@H](N)[C@H](O)[C@H](C)O1 the Potency was 1.09 µM (active).
In the case of Cc1cncc2cccc(S(=O)(=O)N3CCCN(C(=O)CN)C[C@@H]3C)c12, the “activity change, negative = viability loss” value is reported as -6.44%.
In the case of OCc1ccc(-c2ccc(-c3ccc(CO)s3)o2)s1, the “activity change, negative = viability loss” value is reported as -21.6% [at 19.5 µM].
In the case of Cc1ccc(C(=O)N(CCCN)C(c2nc3cc(Cl)ccc3c(=O)n2Cc2ccccc2)C(C)C)cc1 (stereo not drawn), the Potency is reported as 0.0153 µM (active).
COc1cc(N2CCC(N(C)C)CC2)ccc1Nc1ncc(Cl)c(Nc2ccccc2P(C)(C)=O)n1 was tested, and the Potency was 15.3 µM (active).
For Cc1ccccc1C(OCCN(C)C)c1ccccc1 (stereo not drawn), the “activity change, negative = viability loss” value was 0.4%.
For CN[C@@H](C)C(=O)N[C@H]1CN(C(=O)CC(C)C)CC[C@H]2CC[C@@H](C(=O)NC(c3ccccc3)c3ccccc3)N2C1=O, the “activity change, negative = viability loss” value was 14.6%.
In the case of CC(=O)Nc1cccc(-n2c(=O)n(C3CC3)c(=O)c3c(Nc4ccc(I)cc4F)n(C)c(=O)c(C)c32)c1, the “activity change, negative = viability loss” value is reported as -11%.
For CN1C(=O)C(Cc2c[nH]c3ccccc23)NC1=S (stereo not drawn), the “activity change, negative = viability loss” value was -3.66% [at 19.5 µM].
COc1ccc(-c2nc3ccc(C4=NNC(=O)CC4C)cc3[nH]2)cc1 (stereo not drawn) was tested, and the Potency was 21.7 µM (active).
In the case of O=C(CCCCCCNC(=O)c1cnc(N(c2ccccc2)c2ccccc2)nc1)NO, the Potency is reported as 7.69 µM (active).
In the case of Cc1ccc(C(N)=O)cc1Nc1nccc(-c2cn(C(C)C)c3cnccc23)n1, the Potency is reported as 7.69 µM (active).
In the case of Cn1cnc([N+](=O)[O-])c1Sc1ncnc2nc[nH]c12, the Potency is reported as 8.63 µM (active).
For CN(C[C@@H]1COCCO1)S(=O)(=O)Nc1ccc2ccc3ncc(-c4cnn(C)c4)cc3c(=O)c2c1, the “activity change, negative = viability loss” value was 4.4%.
For CC[C@H](CC#N)OC(=O)N[C@@H](C)c1cccc(NC(=O)Nc2ccc(-c3cnco3)c(OC)c2)c1, the Potency was 15.3 µM (active).
For Cc1nc2ccc(CN(C)c3ccc(C(=O)NC(CCC(=O)O)C(=O)O)s3)cc2c(=O)[nH]1 (stereo not drawn), the “activity change, negative = viability loss” value was -13.6%.
With NC(=O)c1cccc2cn(-c3ccc([C@@H]4CCCNC4)cc3)nc12 the “activity change, negative = viability loss” value was -6.66%.
In the case of CC(C)n1nc(-c2cc3cc(O)ccc3[nH]2)c2c(N)ncnc21, the Potency is reported as 17.2 µM (active).
With CNC(=O)c1ccccc1Sc1ccc2c(/C=C/c3ccccn3)n[nH]c2c1 the Potency was 13.7 µM (active).
For CC(C)C[C@H](NC(=O)[C@H](CCc1ccccc1)NC(=O)CN1CCOCC1)C(=O)N[C@@H](Cc1ccccc1)C(=O)N[C@@H](CC(C)C)C(=O)[C@@]1(C)CO1, the Potency was 17.2 µM (active).
In the case of Nc1nc(Cl)nc2c1ncn2C1OC(CO)C(O)C1F (stereo not drawn), the Potency is reported as 2.17 µM (active).
In the case of Cc1cc(Nc2nc(N[C@@H](C)c3ccc(F)cc3)c(C#N)cc2F)n[nH]1, the Potency is reported as 19.3 µM (active).
COc1ccc2cc3[n+](cc2c1OC)CCc1cc2c(cc1-3)OCO2 was tested, and the Potency was 3.85 µM (active).
In the case of COc1ccc(-c2cc3nccn3c(Nc3ncccc3C(N)=O)n2)cc1OC, the Potency is reported as 12.2 µM (active).
